Test results taken from the supplement of paper PMC8728848.
The entries come from a sample that favours the strongest signals as a whole.

What was measured:
Experiment in all cases: glycan array binding signal (z-score within array); higher = stronger binding
Details in all cases: glycan notation: IUPAC condensed, linker removed
[1] = tested on: Gal(a1-6)Glc
Outline: (§1)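 Columns mapping to the same glycan were averaged after glycan names were converted to IUPAC-condensed notation. The data come from 3228 arrays in the Consortium for Functional Glycomics database, limited to those with an available protein sequence. Binding is reported as a within-array Z-score averaged across arrays of one protein sequence and across linkers.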

[2] = tested on: Gal(b1-3)GlcNAc(b1-3)Gal(b1-4)Glc
Outline: as §1

[3] = tested on: Gal(b1-3)GalNAc(b1-4)Gal(b1-4)Glc
Outline: as §1

[4] = tested on: Gal(b1-2)Gal
Outline: as §1

[5] = tested on: Gal(b1-3)GalNAc(a1-3)[Fuc(a1-2)]Gal(b1-4)Glc
Outline: as §1

[6] = tested on: Gal(b1-3)[Fuc(a1-4)]GlcNAc(b1-2)Man(a1-3)[Gal(b1-3)[Fuc(a1-4)]GlcNAc(b1-2)Man(a1-6)]Man(b1-4)GlcNAc(b1-4)GlcNAc
Outline: as §1

[7] = tested on: Gal(b1-3)GlcNAc(b1-2)Man(a1-3)[GlcNAc(b1-4)][Gal(b1-3)GlcNAc(b1-2)Man(a1-6)]Man(b1-4)GlcNAc(b1-4)GlcNAc
Outline: as §1

[8] = tested on: Gal(b1-3)GlcNAc(b1-3)Gal(b1-4)GlcNAc(b1-6)[Gal(b1-3)GlcNAc(b1-3)]Gal(b1-4)Glc
Outline: as §1

[9] = tested on: Gal(b1-3)GlcNAc(b1-6)Gal(b1-4)GlcNAc
Outline: as §1

[10] = tested on: Gal(b1-3)GlcNAc(b1-6)GalNAc
Outline: as §1

[11] = tested on: Gal(b1-3)GalNAc(a1-3)[Fuc(a1-2)]Gal(b1-4)GlcNAc
Outline: as §1

[12] = tested on: Gal(b1-3)GalNAc
Outline: as §1

[13] = tested on: Gal(b1-3)GalNAc(b1-3)Gal(a1-4)Gal(b1-4)Glc
Outline: as §1

[14] = tested on: Gal(b1-3)GalNAc(b1-3)Gal
Outline: as §1

[15] = tested on: Gal(b1-3)GlcNAc(b1-2)Man
Outline: as §1

[16] = tested on: Gal(b1-3)GalNAc(b1-4)[Neu5Gc(a2-3)]Gal(b1-4)Glc
Outline: as §1

[17] = tested on: Gal(b1-3)GlcNAc(b1-3)Gal(b1-4)GlcNAc(b1-2)[Gal(b1-3)GlcNAc(b1-3)Gal(b1-4)GlcNAc(b1-6)]Man(a1-6)[Gal(b1-3)GlcNAc(b1-3)Gal(b1-4)GlcNAc(b1-2)Man(a1-3)]Man(b1-4)GlcNAc(b1-4)[Fuc(a1-6)]GlcNAc
Outline: as §1

[18] = tested on: Gal(b1-3)GlcNAc(b1-3)Gal(b1-4)GlcNAc(b1-3)Gal(b1-4)GlcNAc(b1-2)[Gal(b1-3)GlcNAc(b1-3)Gal(b1-4)GlcNAc(b1-3)Gal(b1-4)GlcNAc(b1-6)]Man(a1-6)[Gal(b1-3)GlcNAc(b1-3)Gal(b1-4)GlcNAc(b1-3)Gal(b1-4)GlcNAc(b1-2)Man(a1-3)]Man(b1-4)GlcNAc(b1-4)[Fuc(a1-6)]GlcNAc
Outline: as §1

[19] = tested on: Gal(b1-3)GlcNAc6S
Outline: as §1

Wza (Escherichia coli), P0A930
glycan array binding signal (z-score) [1]: 3.12 | glycan array binding signal (z-score) [2]: -0.658

AgI/II Vhelical-GFP (Streptococcus mutans)
glycan array binding signal (z-score) [1]: -0.194 | glycan array binding signal (z-score) [3]: -0.139

BambL (Burhholderia ambifaria), Q0B4G1
glycan array binding signal (z-score) [4]: -0.304 | glycan array binding signal (z-score) [5]: -0.278 | glycan array binding signal (z-score) [2]: -0.312 | glycan array binding signal (z-score) [6]: -0.317

LcI (Legionella pneumophila)
glycan array binding signal (z-score) [4]: 4.02 | glycan array binding signal (z-score) [7]: 0.389 | glycan array binding signal (z-score) [8]: -0.388 | glycan array binding signal (z-score) [9]: -0.157 | glycan array binding signal (z-score) [10]: 3.69

Actinohivin (Actinomycete K97)
glycan array binding signal (z-score) [11]: -0.176

SpGH101 (Streptococcus pneumoniae), Q8DR60
glycan array binding signal (z-score) [11]: 1.71 | glycan array binding signal (z-score) [5]: 2.88 | glycan array binding signal (z-score) [12]: 8.17 | glycan array binding signal (z-score) [6]: 1.28

GspB (Streptococcus gordonii), Q939N5
glycan array binding signal (z-score) [13]: 3.02

Epa22
glycan array binding signal (z-score) [14]: 2.8 | glycan array binding signal (z-score) [3]: 2.6 | glycan array binding signal (z-score) [12]: 1.46 | glycan array binding signal (z-score) [15]: -0.018

MIC3-MAR1b (Eimeria tenella), B6VCV4
glycan array binding signal (z-score) [16]: -0.47

AgI/IIC123-GFP (Streptococcus mutans)
glycan array binding signal (z-score) [17]: 5.61 | glycan array binding signal (z-score) [18]: -0.036 | glycan array binding signal (z-score) [9]: 0.823 | glycan array binding signal (z-score) [19]: -0.244
